Assay results from PubChem BioAssay (NCATS).
Values joined by “and” are separate entries in the source; they are usually repeats but may differ in a detail not shown here. Equal entries are not always repeated. Inconclusive results are not listed. A call without a number means that no potency is given here. Active and inactive are the calls of the source. Unless noted, calls come from the whole dose curve; as a rule, active = well fitted curve in the direction sought with a large enough effect; inconclusive = small, poorly fitted or top-dose-only effect, or another doubt; inactive = no such curve, though single readings can be large; an effect the other way counts as inactive or inconclusive.

Key:
[1] = Validation screen for small molecules that induce genotoxicity in human embryonic kidney (HEK293T) cells expressing luciferase-tagged ELG1 (AID 493106)
In short: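 In this validation screen, increased ELG1-luciferase signal flags compounds causing genetic stress. HEK293T reporter cells are treated 16 hr (37 °C, 5% CO2), developed with ONE-Glo for 30 min at room temperature, and imaged on a CCD-based reader.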

[2] = target: ATPase family AAA domain-containing protein 5 (Homo sapiens) (UniProt Q96QE3); assay: Validation screen for small molecules that inhibit ELG1-dependent DNA repair in human embryonic kidney (HEK293T) cells expressing luciferase-tagged ELG1 (AID 493107); note: nearly all actives have a fitted effect of over 70% in size; note: potency is the fitted concentration of half-maximal effect
Sequence of ATPase family AAA domain-containing protein 5 (Homo sapiens) (Q96QE3 whole entry, looked up, the tested form may be a part): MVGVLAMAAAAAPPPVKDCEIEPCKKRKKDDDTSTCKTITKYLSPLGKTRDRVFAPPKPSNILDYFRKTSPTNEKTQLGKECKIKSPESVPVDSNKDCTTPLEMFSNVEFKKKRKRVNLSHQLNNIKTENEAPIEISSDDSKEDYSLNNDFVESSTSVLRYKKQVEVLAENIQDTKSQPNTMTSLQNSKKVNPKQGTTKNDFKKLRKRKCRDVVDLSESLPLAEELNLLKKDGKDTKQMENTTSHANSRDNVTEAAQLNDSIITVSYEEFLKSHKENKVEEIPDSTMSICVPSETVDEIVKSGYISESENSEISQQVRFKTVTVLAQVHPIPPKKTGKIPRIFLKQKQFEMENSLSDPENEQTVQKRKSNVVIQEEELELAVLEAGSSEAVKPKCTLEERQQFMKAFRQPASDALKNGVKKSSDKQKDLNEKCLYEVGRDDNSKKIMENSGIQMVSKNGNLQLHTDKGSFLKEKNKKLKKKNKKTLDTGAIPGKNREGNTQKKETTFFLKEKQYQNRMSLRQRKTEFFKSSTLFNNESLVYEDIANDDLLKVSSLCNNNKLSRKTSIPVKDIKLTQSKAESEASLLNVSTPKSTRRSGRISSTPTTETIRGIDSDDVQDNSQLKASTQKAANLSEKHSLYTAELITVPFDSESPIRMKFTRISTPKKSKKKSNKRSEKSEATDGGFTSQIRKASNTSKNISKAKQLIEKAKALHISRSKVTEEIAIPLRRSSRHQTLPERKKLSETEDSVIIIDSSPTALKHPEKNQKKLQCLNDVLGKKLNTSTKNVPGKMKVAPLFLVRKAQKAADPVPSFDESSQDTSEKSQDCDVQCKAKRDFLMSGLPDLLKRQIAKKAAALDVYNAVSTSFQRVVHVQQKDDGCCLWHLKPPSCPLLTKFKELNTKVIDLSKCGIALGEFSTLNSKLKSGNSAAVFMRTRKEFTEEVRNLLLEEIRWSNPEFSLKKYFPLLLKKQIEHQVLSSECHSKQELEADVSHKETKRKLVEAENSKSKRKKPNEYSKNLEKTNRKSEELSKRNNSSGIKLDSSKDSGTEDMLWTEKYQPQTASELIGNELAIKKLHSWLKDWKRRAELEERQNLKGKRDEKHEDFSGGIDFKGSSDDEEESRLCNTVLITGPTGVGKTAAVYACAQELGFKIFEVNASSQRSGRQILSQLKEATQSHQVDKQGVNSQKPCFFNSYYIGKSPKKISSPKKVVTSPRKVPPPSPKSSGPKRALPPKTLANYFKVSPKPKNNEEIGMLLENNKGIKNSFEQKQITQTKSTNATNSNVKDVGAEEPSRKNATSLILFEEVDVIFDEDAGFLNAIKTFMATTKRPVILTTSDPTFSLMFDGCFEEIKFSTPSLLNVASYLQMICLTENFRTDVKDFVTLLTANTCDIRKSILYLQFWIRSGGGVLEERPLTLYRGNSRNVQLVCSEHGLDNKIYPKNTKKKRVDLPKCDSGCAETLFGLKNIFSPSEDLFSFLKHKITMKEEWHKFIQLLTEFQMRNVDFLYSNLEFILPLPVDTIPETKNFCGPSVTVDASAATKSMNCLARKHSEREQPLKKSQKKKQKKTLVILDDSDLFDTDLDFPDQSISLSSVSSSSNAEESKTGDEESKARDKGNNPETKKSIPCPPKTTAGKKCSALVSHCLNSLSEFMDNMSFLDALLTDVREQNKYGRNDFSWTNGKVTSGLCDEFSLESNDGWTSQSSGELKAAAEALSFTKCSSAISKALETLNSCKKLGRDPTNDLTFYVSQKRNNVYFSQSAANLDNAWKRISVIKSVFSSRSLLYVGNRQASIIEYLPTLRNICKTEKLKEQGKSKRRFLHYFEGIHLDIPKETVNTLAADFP
In short: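 Compounds reducing 5-fluorouridine-driven ELG1-luciferase signal in HEK293T cells were scored; exposure lasted 16 hr at 37 °C with luminescence detected via ONE-Glo.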

[3] = Nrf2 qHTS screen for inhibitors: Validation (AID 493153; active = well fitted inhibition curve with a large enough effect in the main read-out, with a control signal flat, not every such curve was filed as active); conditions: Potency: luciferase luminescence; viability change: measured here: cytotoxicity max response
In short: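 In this counterscreened reporter format, each well gives two signals: CellTiter-Fluor fluorescence for cytotoxicity and ARE-luciferase luminescence for Nrf2 function. A549 ARE_Fluc cells in 5% FBS OPTI-MEM were exposed to compound titrations for 18-24 h.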

[4] = qHTS for Inhibitors of Cell Surface uPA Generation: Validation Assay (AID 493164);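 note: RAW 264.7 macrophage cells exposed to compound for 18 h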
In short: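 Compounds are titrated over seven points (2.45 nM–38.3 uM final) onto pre-plated RAW 264.7 cells and incubated for 18 h. Retained intracellular ATP, measured with ATP-Lite, indicates blocked lethal factor entry.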

[5] = target: Galactokinase (Homo sapiens) (UniProt P51570); assay: qHTS Validation Assay for Inhibitors of Human Galactokinase (GALK) (AID 493189)
Sequence of Galactokinase (Homo sapiens) (P51570 whole entry, looked up): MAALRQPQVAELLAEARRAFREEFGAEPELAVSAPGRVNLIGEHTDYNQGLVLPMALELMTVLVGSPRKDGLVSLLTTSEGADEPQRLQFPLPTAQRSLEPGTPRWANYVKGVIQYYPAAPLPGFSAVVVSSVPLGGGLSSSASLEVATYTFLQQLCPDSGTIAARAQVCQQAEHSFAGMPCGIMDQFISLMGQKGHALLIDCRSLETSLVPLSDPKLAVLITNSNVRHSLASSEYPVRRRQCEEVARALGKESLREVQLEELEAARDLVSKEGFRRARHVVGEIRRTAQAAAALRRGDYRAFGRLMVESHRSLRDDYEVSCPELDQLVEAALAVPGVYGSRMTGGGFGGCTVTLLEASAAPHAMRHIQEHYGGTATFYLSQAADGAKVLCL
In short: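 Compounds were pin-transferred into ATP buffer, then GALK-galactose mix was added (final 5 nM enzyme, 100 uM galactose, 35 uM ATP). After 1 h at room temperature, remaining ATP was measured luminescently.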

[6] = Validation screen for small molecules that induce DNA re-replication in SW480 colon adenocarcinoma cells (AID 504364)
In short: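 Hoechst-stained SW480 nuclei, imaged at 405 nm excitation after 48 hr compound exposure, were counted for elevated DNA content as the re-replication signal.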

[7] = target: Peptidyl-prolyl cis-trans isomerase NIMA-interacting 1 (Homo sapiens) (UniProt Q13526); assay: qHTS Validation Assay to Find Inhibitors of Pin1 (AID 504536; active = well fitted inhibition curve with a large enough effect in the polarisation, with a control signal flat, not every such curve was filed as active; the % refers to the polarisation)
Sequence of Peptidyl-prolyl cis-trans isomerase NIMA-interacting 1 (Homo sapiens) (Q13526 whole entry, looked up): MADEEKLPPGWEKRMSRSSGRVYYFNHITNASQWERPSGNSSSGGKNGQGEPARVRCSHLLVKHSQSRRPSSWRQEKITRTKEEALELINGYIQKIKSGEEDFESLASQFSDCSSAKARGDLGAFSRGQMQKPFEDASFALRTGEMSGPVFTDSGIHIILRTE
In short: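 Fluorescence polarization competition: compounds (titration) displace HiFluor-488-labeled Pin1-1b peptide from Pin1 (0.3 uM final) in pH 7.5 HEPES buffer with DTT, 10 min at room temperature; %Activity normalized to no-enzyme wells, curves fitted.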

[8] = target: Phosphoglycerate kinase, glycosomal (Trypanosoma brucei brucei) (UniProt P07378); assay: qHTS Validation Assay to Find Inhibitors of Phosphoglycerate Kinase (AID 504547)
Sequence of Phosphoglycerate kinase, glycosomal (Trypanosoma brucei brucei) (P07378 whole entry, looked up): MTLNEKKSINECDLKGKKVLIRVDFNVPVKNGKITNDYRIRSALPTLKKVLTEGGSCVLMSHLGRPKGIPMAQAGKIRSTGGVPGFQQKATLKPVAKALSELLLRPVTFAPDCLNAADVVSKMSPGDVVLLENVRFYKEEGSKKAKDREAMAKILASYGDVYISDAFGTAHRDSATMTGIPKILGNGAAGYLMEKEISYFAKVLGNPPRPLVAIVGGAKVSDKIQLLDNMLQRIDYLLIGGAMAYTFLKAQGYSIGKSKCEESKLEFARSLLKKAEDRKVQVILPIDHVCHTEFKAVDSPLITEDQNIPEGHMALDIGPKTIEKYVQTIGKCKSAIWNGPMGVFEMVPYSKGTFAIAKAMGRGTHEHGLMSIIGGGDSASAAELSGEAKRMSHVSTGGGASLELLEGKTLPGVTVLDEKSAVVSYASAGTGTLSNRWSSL
In short: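 Compounds are pinned into the substrate/PGK mixture, and GAPDH (100nM final) is added to start the reaction by producing 1,3-BPG. After 60 minutes at room temperature, Kinase-Glo Plus is added and luminescence is measured 10 minutes later.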

[9] = target: phosphoglycerate mutase (Leishmania major) (UniProt Q4Q090); assay: qHTS Validation Assay to Find Inhibitors of Phosphoglycerate Mutase (AID 504548); note: series mostly up to about 58 µM
Sequence of phosphoglycerate mutase (Leishmania major) (Q4Q090 1-553): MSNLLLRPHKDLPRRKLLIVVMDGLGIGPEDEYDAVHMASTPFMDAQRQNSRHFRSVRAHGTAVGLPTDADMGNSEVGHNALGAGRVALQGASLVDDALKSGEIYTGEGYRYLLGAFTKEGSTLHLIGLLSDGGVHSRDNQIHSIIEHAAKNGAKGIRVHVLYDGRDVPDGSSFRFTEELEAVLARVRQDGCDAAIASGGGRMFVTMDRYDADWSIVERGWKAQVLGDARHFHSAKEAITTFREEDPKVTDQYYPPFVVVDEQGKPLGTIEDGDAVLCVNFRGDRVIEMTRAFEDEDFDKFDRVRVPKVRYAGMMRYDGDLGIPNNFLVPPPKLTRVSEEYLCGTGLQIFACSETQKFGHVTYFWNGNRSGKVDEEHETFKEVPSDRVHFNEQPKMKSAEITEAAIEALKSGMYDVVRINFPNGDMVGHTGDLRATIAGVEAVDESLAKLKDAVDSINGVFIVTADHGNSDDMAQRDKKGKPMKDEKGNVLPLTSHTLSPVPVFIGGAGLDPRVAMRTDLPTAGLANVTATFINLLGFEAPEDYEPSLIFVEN
In short: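 Lm PGAM at 1.25 nM final with substrate in 100 mM TEA pH 7.6, 5 mM MgCl2, 0.01% Tween-20; 45 min at room temperature. Kinase-GloPlus added, 10 min, end-point luminescence read.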

[10] = target: Ubiquitin carboxyl-terminal hydrolase 1 (Homo sapiens) (UniProt O94782); assay: Inhibitors of USP1/UAF1: Pilot qHTS (AID 504865);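 note: rhodamine fluorescence freed from ubiquitin-rhodamine substrate followed over time; top concentration of the series differs between compounds; nearly all actives have a fitted effect of over 35% in size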
Sequence of Ubiquitin carboxyl-terminal hydrolase 1 (Homo sapiens) (O94782 whole entry, looked up): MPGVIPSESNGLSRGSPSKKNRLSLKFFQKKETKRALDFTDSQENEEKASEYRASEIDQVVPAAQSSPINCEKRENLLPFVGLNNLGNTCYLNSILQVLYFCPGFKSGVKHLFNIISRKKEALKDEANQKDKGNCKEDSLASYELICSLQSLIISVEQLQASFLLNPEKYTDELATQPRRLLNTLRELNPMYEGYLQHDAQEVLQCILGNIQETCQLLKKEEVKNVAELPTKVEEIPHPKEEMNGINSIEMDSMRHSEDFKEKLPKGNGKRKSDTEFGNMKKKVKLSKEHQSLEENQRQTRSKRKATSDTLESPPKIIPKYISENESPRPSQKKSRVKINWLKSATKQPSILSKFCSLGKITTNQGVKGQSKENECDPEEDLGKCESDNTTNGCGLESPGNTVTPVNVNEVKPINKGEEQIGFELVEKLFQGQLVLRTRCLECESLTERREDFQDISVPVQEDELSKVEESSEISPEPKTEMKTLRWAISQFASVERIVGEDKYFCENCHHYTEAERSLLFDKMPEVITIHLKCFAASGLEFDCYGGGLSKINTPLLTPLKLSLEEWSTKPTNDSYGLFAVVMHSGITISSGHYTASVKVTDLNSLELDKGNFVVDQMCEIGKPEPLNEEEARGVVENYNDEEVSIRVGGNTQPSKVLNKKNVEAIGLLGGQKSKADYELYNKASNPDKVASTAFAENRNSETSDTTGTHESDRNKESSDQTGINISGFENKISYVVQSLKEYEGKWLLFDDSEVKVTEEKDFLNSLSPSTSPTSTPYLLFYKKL
In short: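 Kinetic fluorescence assay: 1nM USP1/UAF1, 15 min compound preincubation, then 150nM Ub-Rho; 480/540 nm.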

[11] = qHTS for Inhibitors of ATXN expression: Validation of Cytotoxic Assay (AID 588349)
In short: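 Toxicity of test compounds toward HEK293 cells is scored from cellular ATP content measured by CellTiter Glo. Cells receive titrated doses and incubate 72 hr at 37 degrees C beforehand.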

[12] = qHTS for Inhibitors of ATXN expression: Validation (AID 588378); note: series mostly up to about 57 µM; nearly all actives have a fitted effect of over 75% in size
In short: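 Validation of ATXN2 expression inhibitors uses a cell-based luciferase fusion reporter in HEK293 cells, with 24 h compound exposure and paired viability (fluorescence) and reporter (luminescence) end-point reads.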

[13] = target: DNA dC->dU-editing enzyme APOBEC-3G (Homo sapiens) (UniProt Q9HC16); assay: qHTS for inhibitors of Vif-A3G interactions: Validation (AID 588379)
Sequence of DNA dC->dU-editing enzyme APOBEC-3G (Homo sapiens) (Q9HC16 whole entry, looked up): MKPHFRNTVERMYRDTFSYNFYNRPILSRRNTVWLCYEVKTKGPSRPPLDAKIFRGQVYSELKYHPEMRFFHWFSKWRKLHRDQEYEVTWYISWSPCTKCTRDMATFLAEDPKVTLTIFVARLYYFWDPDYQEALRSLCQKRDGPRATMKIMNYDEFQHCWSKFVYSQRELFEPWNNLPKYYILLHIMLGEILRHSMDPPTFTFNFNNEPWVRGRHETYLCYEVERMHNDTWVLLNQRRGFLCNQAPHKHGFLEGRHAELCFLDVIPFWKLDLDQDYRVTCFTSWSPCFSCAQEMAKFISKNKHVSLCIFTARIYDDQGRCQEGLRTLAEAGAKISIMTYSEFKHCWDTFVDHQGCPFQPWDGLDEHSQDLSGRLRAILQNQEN
In short: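 Yellow fluorescence (Ex 488, Em 500-530) of Vif-coexpressing HeLa A3G-eYFP cells, scanned by Acumen cytometer, reports blocked A3G degradation. Cells plated at 700/well overnight at 37 deg C before compound addition, then a further overnight compound incubation at 37 deg C.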

[14] = target: Glucocorticoid receptor (Homo sapiens) (UniProt P04150); assay: qHTS assay for small molecule agonists of glucocorticoid receptor signaling (AID 588532; active = well fitted curve in the direction sought with a large enough effect in the signal ratio, with a control signal flat; the % refers to the signal ratio); conditions: HeLa MMTV-bla, beta-lactamase ratio, agonist, 18 h; stronger effect = higher value; percent of dexamethasone control, DMSO zero
In short: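 Cells were plated and rested 3-5 h at 37 C, compounds were added in titration and incubated 18 h, then CCF4 substrate was loaded for 2 h at RT before reading blue/green fluorescence. EC50 came from Hill-equation fitting.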

SMILES | Potency [1] | Potency [2] | Potency [3] | viability change [3] | outcome [4] | Potency [5] | Potency [6] | Potency [7] | Potency [8] | outcome [9] | Potency [10] | outcome [11] | Potency [12] | outcome [13] | activation [14]
CC12CC3CC(C)(C1)CC(N)(C3)C2 | inactive | inactive | inactive | -3.89% | inactive | inactive | inactive | inactive | inactive | inactive | inactive | inactive | – | – | –
O=C(c1ccc(F)cc1)C1CCN(CCn2c(=O)[nH]c3ccccc3c2=O)CC1 | inactive | inactive | inactive | 2.61% | inactive | inactive | inactive | inactive | inactive | inactive | inactive | inactive | inactive | inactive | –
CC(C)NCC(O)COc1ccc(CCOCC2CC2)cc1 (stereo unspecified) | inactive | inactive | inactive | -1.98% | inactive | inactive | inactive | inactive | inactive | inactive | inactive | inactive | – | – | –
CN1CCN(CCCN2c3ccccc3Sc3ccc(Cl)cc32)CC1 | inactive | inactive | – | – | inactive | inactive | – | inactive | inactive | inactive | – | – | – | – | –
Cn1c(=O)c2c(ncn2C)n(C)c1=O | inactive | inactive | inactive | -2.67% | inactive | – | inactive | inactive | – | – | inactive | inactive | inactive | inactive | -1.83% (inactive)
CN1C2CCC1CC(OC(=O)C(CO)c1ccccc1)C2 (stereo unspecified) | inactive | inactive | inactive | 0.769% and 1.89% | inactive | inactive | inactive | inactive | inactive | inactive | – | inactive | – | – | –
Cc1cc(C(C)(C)C)cc(C)c1CC1=NCCN1 | inactive | inactive | inactive | 1.17% | inactive | inactive | inactive | inactive | inactive | inactive | inactive | inactive | – | – | –
NC12CC3CC(CC(C3)C1)C2 | inactive | inactive | – | – | inactive | – | inactive | inactive | – | – | inactive | inactive | inactive | – | –
COc1cc2nc(N(C)CCCNC(=O)C3CCCO3)nc(N)c2cc1OC (stereo unspecified) | inactive | inactive | inactive | -7.87% | inactive | – | – | inactive | inactive | inactive | inactive | inactive | – | – | –
O=C1Cc2cc(CCN3CCN(c4nsc5ccccc45)CC3)c(Cl)cc2N1 | inactive | 9.2 µM (active) | inactive | -17.6% | inactive | – | – | inactive | inactive | inactive | – | – | – | – | –
COc1cc2nc(N3CCN(C(=O)C4COc5ccccc5O4)CC3)nc(N)c2cc1OC (stereo unspecified) | inactive | 23.1 µM (active) | inactive | -11.8% | inactive | inactive | inactive | inactive | inactive | inactive | – | – | – | – | –
